Source: PubChem BioAssay (several laboratories)
Most compounds without a hit are left out; they make up all but 2% or so of the library.
CHT inh – human CHT choline transport inhibition | Q9GZV3 | CHT-expressing cells, membrane potential dye, choline response; active compounds read low | B-score at 10 µM | 310,000 tested, 0.86% active | AID 488975;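 active = B-score over 3 SD under the library average, and starting fluorescence ratio not unusually high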;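 also: choline stimulus applied at its EC90 after an EC20 pre-addition; B-score computed on integrated fluorescence ratio after choline addition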
Target sequence (Q9GZV3 whole entry, looked up): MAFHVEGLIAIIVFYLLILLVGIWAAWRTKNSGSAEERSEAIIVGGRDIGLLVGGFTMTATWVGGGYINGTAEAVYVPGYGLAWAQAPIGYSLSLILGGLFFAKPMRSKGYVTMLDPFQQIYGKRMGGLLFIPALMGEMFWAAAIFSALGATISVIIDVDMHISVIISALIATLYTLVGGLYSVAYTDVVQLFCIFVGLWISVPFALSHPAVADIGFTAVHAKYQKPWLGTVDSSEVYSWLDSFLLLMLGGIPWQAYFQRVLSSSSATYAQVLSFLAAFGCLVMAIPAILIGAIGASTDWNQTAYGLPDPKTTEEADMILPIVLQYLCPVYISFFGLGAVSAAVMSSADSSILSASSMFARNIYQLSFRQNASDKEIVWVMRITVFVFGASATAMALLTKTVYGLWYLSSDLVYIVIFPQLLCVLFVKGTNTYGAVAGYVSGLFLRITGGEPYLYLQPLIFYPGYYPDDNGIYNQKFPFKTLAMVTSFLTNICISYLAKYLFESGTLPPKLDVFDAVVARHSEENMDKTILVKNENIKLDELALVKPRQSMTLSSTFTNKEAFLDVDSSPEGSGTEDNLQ
EP2 modulator – modulates human prostaglandin E2 receptor EP2 signaling. EP2-expressing cells, cAMP HTRF FRET, PGE2 co-stimulation. induction, % at 25 µM. 260,000 tested, 0.83% active;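 active = compounds whose cAMP rise, as percent of the full-agonist control response, exceeds 60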;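 also: rat C6 glioma line stably carrying human EP2 under a CMV promoter; the protocol text gives 20 µM as final concentration; 100% = response of wells given 1 µM PGE2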
CHT allo act – allosteric activators of human choline transporter CHT. B-score at 10 µM. AID 488977. 310,000 tested, 0.49% active. CHT-expressing cells, membrane potential dye, choline EC20; active compounds read high; LV-AA mutant CHT in HEK293 cells. Q9GZV3;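 active = initial fluorescence not abnormally high and integrated response B-score, plate-corrected, over 3 SD above library mean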
EP2 antag – blocks the human prostaglandin E2 receptor EP2; inhibition, % at 25 µM; C6 glioma cells expressing human EP2, cAMP TR-FRET; cells stimulated with saturating PGE2; P43116; 260,000 tested, 0.52% active;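 active = percent inhibition above 40 after rounding to a whole number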;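 also: rat C6 glioma host cells with rolipram phosphodiesterase inhibitor present; the protocol text gives 20 µM as final concentration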
CHT activ conf – confirmation of human choline transporter (CHT) activators; shares compounds with CHT allo act; CHT-expressing cells, membrane potential dye fluorescence (FDSS); % of choline EC20–EC90 response window; HEK293 expressing CHT LV-AA mutant; choline added at its EC20; AID 504833; activation, % at 10 µM; 2,500 tested, 91% active;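 active = primary screen active, with duplicate mean activation above negative control mean plus 3 SD, cut at about 11% in these data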
HEK293 MP dye – activity in parental HEK293 cells lacking CHT. membrane potential dye fluorescence (FDSS); measured after EC20 choline addition. shares compounds with CHT allo act. 2,500 tested, 62% active. ratio readout change at 10 µM, hits read low;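 active = duplicate-averaged ratio beyond 3 SD from buffer wells, up or down, though filed actives are nearly all decreases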
* hit, by the source's call.

Results for COC(=O)c1ccc(C(=O)N2CCC(C(=O)c3cccnc3)CC2)cc1 ?
EP2 modulator: 2.4; EP2 antag: 6.3

How did COc1ccc(NC(=O)C(c2ccccc2)N2CCN(c3ccccn3)CC2)cc1Cl (stereo unspecified) do in these assays?
CHT inh: inactive; EP2 modulator: -17.6; CHT allo act: 7.92*; EP2 antag: 1.6; CHT activ conf: 21.8*; HEK293 MP dye: inactive

Results for CC[C@@H](Cn1nc(-c2ccc(F)c(F)c2)ccc1=O)NC(=O)Cc1c[nH]c2ccccc12 ?
EP2 modulator: -49.1; EP2 antag: 5.3

How did O=[N+]([O-])c1ccc(C[n+]2cc(-c3ccccc3)n3c2CCCCC3)cc1 do in these assays?
CHT inh: inactive; EP2 modulator: 10.6; CHT allo act: inactive; EP2 antag: 7.8

How did Cc1ccc(S(=O)(=O)Nc2ccc(C(=O)NCCCN3CCOCC3)cc2)cc1[N+](=O)[O-] do in these assays?
CHT inh: inactive; CHT allo act: inactive; CHT activ conf: 15.9*; HEK293 MP dye: inactive

How did COC(=O)c1ccc2nc(C)cc(Nc3ccccc3C)c2c1 do in these assays?
CHT inh: inactive; EP2 modulator: -1.8; CHT allo act: 6.59*; EP2 antag: 7.9; CHT activ conf: 43.5*; HEK293 MP dye: -44.3*

How did Cc1ccc2c(c1)C(O)(CC(=O)c1ccc(C)s1)C(=O)N2 (stereo unspecified) do in these assays?
CHT inh: inactive; EP2 modulator: -11.0; CHT allo act: inactive; EP2 antag: 3.9

What do the screens show for `COc1ccc(CCN(Cc2cc3cc(C)c(C)cc3nc2Cl)C(=O)C2CC2)cc1`?
CHT inh: inactive; EP2 modulator: -0.3; CHT allo act: 9.18*; EP2 antag: 5.7; CHT activ conf: -4.1; HEK293 MP dye: inactive

How did OC1(c2ccccc2F)CCN(Cc2ccccc2OCC2CCCO2)CC1 (stereo unspecified) do in these assays?
EP2 modulator: -16.9; EP2 antag: 4.6

Results for CCC(c1nnnn1C1CCCCC1)N1CCN(c2ccc(OC)cc2)CC1 (stereo unspecified) ?
EP2 modulator: -3.8; EP2 antag: 4.5

What do the screens show for `COc1ccc2cc(CN3CCC(O)(c4ccccc4OC)CC3)c(OC)nc2c1`?
EP2 modulator: -43.0; EP2 antag: 5.6

How did C1=CC2=Nc3cccc[n+]3CN2C=C1 do in these assays?
EP2 modulator: -17.1; EP2 antag: 10.5

What do the screens show for `CCC(C)Nc1nc(CN2CCOCC2)nc2sc3c(c12)CCC3` (stereo unspecified)?
CHT inh: inactive; EP2 modulator: 33.9; CHT allo act: 8.39*; EP2 antag: 7.1; CHT activ conf: 14.0*; HEK293 MP dye: inactive

What do the screens show for `Cn1nnc2c[n+](CC(=O)c3ccc4ccccc4c3)cc(Br)c21`?
CHT inh: inactive; EP2 modulator: 22.2; CHT allo act: 10.4*; EP2 antag: 10.6; CHT activ conf: 58.4*; HEK293 MP dye: -93.6*

Results for CCCN(CC(=O)Nc1ccccc1C)C(=O)c1ccc(C)c(S(=O)(=O)N2CCCCC2)c1 ?
CHT inh: inactive; CHT allo act: inactive; CHT activ conf: 14.4*; HEK293 MP dye: inactive

Results for CCN(CC)C(=O)[C@H]1C[C@@H](c2ccco2)NS(=O)(=O)N1C ?
EP2 modulator: -30.6

Results for CC[C@H]1CN2CCc3cc(OC)c(OC)cc3C2C[C@@H]1C[C@H]1NCCc2cc(OC)c(OC)cc21 (stereo partly specified) ?
CHT inh: inactive; CHT allo act: 13.8*; CHT activ conf: 41.3*; HEK293 MP dye: -43.4*

How did CCOC(=O)Nc1nc(-c2ccccc2)c(C(=O)c2ccc(Cl)cc2)s1 do in these assays?
CHT inh: inactive; EP2 modulator: 58.6; CHT allo act: inactive; EP2 antag: 10.0; CHT activ conf: 35.0*; HEK293 MP dye: inactive

How did COC(=O)CCCC1=CC2=C(c3ccccc3)C(=O)C(C)(OC(=O)C3CCCC3)C(=O)C2=CN1C1CCCC1 (stereo unspecified) do in these assays?
CHT inh: inactive; EP2 modulator: 17.7; CHT allo act: 11.2*; EP2 antag: 12.8; CHT activ conf: 36.4*; HEK293 MP dye: inactive

How did Cc1nonc1CC(=O)N1CCC(c2nc3sc4c(c3c(=O)[nH]2)CCCC4)CC1 do in these assays?
EP2 modulator: -26.4

Results for COc1ccc(OCc2nnc(SCC(=O)Nc3ncc(C)s3)n2C)cc1 ?
EP2 modulator: 1.2; EP2 antag: -1.7

Results for N#Cc1cc2cc3c(cc2nc1SCC(=O)Nc1cccc2ccccc12)OCCO3 ?
EP2 modulator: 47.5; EP2 antag: 23.5

What do the screens show for `COc1ccc(OC)c2c(C)cc(C)nc12`?
CHT inh: inactive; EP2 modulator: -7.5; CHT allo act: 8.79*; EP2 antag: 5.8; CHT activ conf: 57.2*; HEK293 MP dye: -81.2*

What do the screens show for `Cc1cc(C[n+]2ccccc2)c2nsnc2c1`?
CHT inh: inactive; EP2 modulator: -26.5; CHT allo act: 10.2*; EP2 antag: 9.1; CHT activ conf: 44.7*; HEK293 MP dye: -72.3*

Results for CCN(CC)CCCNC(=O)c1cn(C)c2ccc(S(=O)(=O)N(C)C)cc2c1=O ?
CHT inh: inactive; EP2 modulator: 4.6; CHT allo act: 6.37*; EP2 antag: 3.8; CHT activ conf: 54.8*; HEK293 MP dye: -35.1*

What do the screens show for `CCC1c2ccsc2CCN1Cc1cccc(OCCOC)c1` (stereo unspecified)?
EP2 modulator: 33.7; EP2 antag: 6.3

How did O=C(CSc1ccc(-c2nc3ccccc3[nH]2)cn1)Nc1ccccc1-c1ccccc1 do in these assays?
EP2 modulator: -47.2; EP2 antag: 12.4

How did Cn1c(=O)c2c(SCCN3CCOCC3)nc(C3CCCC3)nc2n(C)c1=O do in these assays?
CHT inh: inactive; EP2 modulator: 39.3; CHT allo act: 7.41*; EP2 antag: 2.0; CHT activ conf: 42.1*; HEK293 MP dye: -30.3*

What do the screens show for `Cc1nnc2ccc(N3CCN(c4ccccn4)CC3)nn12`?
CHT inh: inactive; EP2 modulator: -20.3; CHT allo act: 7.23*; EP2 antag: 9.6; CHT activ conf: 52.7*; HEK293 MP dye: -51.2*

Results for CC(=O)N=c1c(C#N)cc2c(=O)n3cccc(C)c3nc2n1CCCOC(C)C ?
CHT inh: inactive; EP2 modulator: -4.3; CHT allo act: inactive; EP2 antag: 15.3; CHT activ conf: 44.0*; HEK293 MP dye: -44.8*

Results for Cc1cc2cccc(NS(=O)(=O)c3ccc4c(c3)CCC(=O)N4)c2o1 ?
EP2 modulator: -75.4; EP2 antag: 10.4

How did Cc1nnc2sc(-c3cccc(NC(=O)c4cccnc4)c3)nn12 do in these assays?
CHT inh: inactive; EP2 modulator: 6.5; CHT allo act: 7.88*; EP2 antag: 6.4; CHT activ conf: 35.0*; HEK293 MP dye: -49.3*
